{"source": "the supplement of paper PMC8728848", "assay_in_all_cases": "glycan array binding signal (z-score within array); higher = stronger binding", "details_in_all_cases": "glycan notation: IUPAC condensed, linker removed", "key": {"[1]": {"tested_on": "Neu5Ac(a2-3)Gal(b1-4)GlcNAc(b1-3)Gal(b1-4)GlcNAc(b1-3)Gal(b1-4)GlcNAc", "outline": "(§1)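 Arrays were curated from the Consortium for Functional Glycomics database, 3228 in total, and kept only where the protein sequence was available. Binding is expressed as a within-array Z-score. This score was averaged across arrays of the same protein sequence at different concentrations or buffers and across linkers, and negative values can be read as non-binding.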"}, "[2]": {"tested_on": "Neu5Ac(a2-3)Gal(b1-4)GlcNAc(b1-3)GalNAc", "outline": "as §1"}, "[3]": {"tested_on": "Neu5Ac(a2-3)Gal(b1-4)GlcNAc(b1-3)Gal(b1-4)GlcNAc(b1-2)Man(a1-3)[Neu5Ac(a2-3)Gal(b1-4)GlcNAc(b1-3)Gal(b1-4)GlcNAc(b1-2)Man(a1-6)]Man(b1-4)GlcNAc(b1-4)GlcNAc", "outline": "as §1"}, "[4]": {"tested_on": "Neu5Ac(a2-3)Gal(b1-4)GlcNAc(b1-3)Gal(b1-4)GlcNAc(b1-3)Gal(b1-4)GlcNAc(b1-2)Man(a1-3)[Neu5Ac(a2-3)Gal(b1-4)GlcNAc(b1-3)Gal(b1-4)GlcNAc(b1-3)Gal(b1-4)GlcNAc(b1-2)Man(a1-6)]GalNAc", "outline": "as §1"}, "[5]": {"tested_on": "Neu5Ac(a2-3)Gal(b1-4)GlcNAc(b1-3)Gal(b1-4)GlcNAc(b1-3)GalNAc", "outline": "as §1"}, "[6]": {"tested_on": "Neu5Ac(a2-3)Gal(b1-4)GlcNAc(b1-6)[Gal(b1-3)]GalNAc", "outline": "as §1"}, "[7]": {"tested_on": "Neu5Ac(a2-3)Gal(b1-4)GlcNAc(b1-3)Gal", "outline": "as §1"}, "[8]": {"tested_on": "Neu5Ac(a2-3)Gal(b1-4)GlcNAc6S", "outline": "as §1"}, "[9]": {"tested_on": "Neu5Ac(a2-3)Gal(b1-4)GlcNAc(b1-3)Gal(b1-4)[Fuc(a1-3)]GlcNAc", "outline": "as §1"}, "[10]": {"tested_on": "Neu5Ac(a2-3)Gal(b1-4)GlcNAc(b1-6)GalNAc", "outline": "as §1"}}, "note": "About 410 targets per protein were measured; listed, in parts, are those with the strongest signals and a random draw of the rest."}
{"substance": "SiiE (Salmonella typhimurium), A0A0H3NVH0", "values": [{"measurement": "glycan array binding signal (z-score)", "setting": "[1]", "result": -0.456}, {"measurement": "glycan array binding signal (z-score)", "setting": "[2]", "result": -1.98}]}
{"substance": "BambL (Burhholderia ambifaria), Q0B4G1", "values": [{"measurement": "glycan array binding signal (z-score)", "setting": "[1]", "result": -0.313}]}
{"substance": "AgI/II Vhelical-GFP (Streptococcus mutans)", "values": [{"measurement": "glycan array binding signal (z-score)", "setting": "[3]", "result": 1.8}, {"measurement": "glycan array binding signal (z-score)", "setting": "[4]", "result": -0.031}, {"measurement": "glycan array binding signal (z-score)", "setting": "[5]", "result": 0.5}, {"measurement": "glycan array binding signal (z-score)", "setting": "[6]", "result": -0.273}]}
{"substance": "SpGH101 (Streptococcus pneumoniae), Q8DR60", "values": [{"measurement": "glycan array binding signal (z-score)", "setting": "[7]", "result": -0.209}]}
{"substance": "Epa22", "values": [{"measurement": "glycan array binding signal (z-score)", "setting": "[8]", "result": 0.274}]}
{"substance": "LcI (Legionella pneumophila)", "values": [{"measurement": "glycan array binding signal (z-score)", "setting": "[9]", "result": -0.717}, {"measurement": "glycan array binding signal (z-score)", "setting": "[10]", "result": 3.79}, {"measurement": "glycan array binding signal (z-score)", "setting": "[8]", "result": -0.956}]}
{"substance": "Wza (Escherichia coli), P0A930", "values": [{"measurement": "glycan array binding signal (z-score)", "setting": "[7]", "result": 2.81}]}
